Data: PubChem BioAssay AID743279 (National Center for Advancing Translational Sciences (NCATS), 2014)
Screen size: about 360,000 compounds; about 17,000 (4.7%) were called active. Roughly 5% stayed inconclusive and do not appear here. Cut-off read from the data, not from the text of the source: active = activity change below about -50%; inconclusive = mostly about -30% to -49%; inactive = weaker than that. The full list was thinned out, with actives kept by preference.

Experiment: qHTS for Inhibitors of Inflammasome Signaling: IL-1-beta AlphaLISA Primary Screen
Conditions: THP-1 LPS/ATP IL-1B secretion, 16 h; at 57.5 µM, active compounds read low
Procedure, shortened: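 Secreted IL-1B measured by AlphaLISA bead assay after 16 h compound exposure of THP-1 cells; compounds (final up to 57.5 uM) added 1 h before LPS (250 ng/mL) and ATP (1.25 mM) stimulation; lower signal means less secretion.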
% is set by controls: 0 for no effect and ±100 for the full control effect.

Row | Structure (SMILES) | activity change
1 | O=C(CN1CCC(O)(c2ccccc2)CC1)Nc1ccc2c(c1)OCCO2 | -25.5% (inactive)
2 | CC(=C/c1ccccc1)/C=N/NC(=O)c1cc(C)oc1C | -1.83% (inactive)
3 | O=S(=O)(c1ccccc1)c1nc(-c2ccccc2)oc1NCCCN1CCOCC1 | inactive
4 | COc1ccc(Cn2nnc3c(=O)[nH]c(C4CCN(C(=O)c5ccccc5Cl)CC4)nc32)cc1 | 0% (inactive)
5 | O=C(c1cccs1)n1nc(NCc2ccccc2)nc1NCc1ccccc1 | -57.7% (active)
6 | COc1ccc(Sc2ccc(NC(=O)c3cccc(Cl)c3)cc2C#N)cc1 | -1.44% (inactive)
7 | CC(NC(=O)c1ccc(N2CCNCC2)c([N+](=O)[O-])c1)C12CC3CC(CC(C3)C1)C2 (configuration not stated) | -72.6% (active)
8 | CCOCCCNC(=O)C1(O)c2cc(Br)ccc2NC(=O)N1c1ccc(C)c(C)c1 (configuration not stated) | 29.6% (inactive)
9 | Cc1ccc(C)c(NC(=S)NNC(=S)Nc2ccc(C(C)C)cc2)c1 | -52.5% (active)
10 | O=C1C=CC(=O)N1c1ccc(N2CCCCC2)cc1 | -102% (active)
11 | C=CCN(N=Nc1cccc([N+](=O)[O-])c1)c1cccc([N+](=O)[O-])c1 | -16.1% (inactive)
12 | Cc1noc(C)c1/C=N/Nc1ccc2ccccc2n1 | -70.6% (active)
13 | Cn1c(SCC(=O)c2ccccc2)ncc(C(=O)Nc2ccc(F)cc2)c1=O | -2.98% (inactive)
14 | COc1ccc(Br)cc1CN(C)C(=O)C1CC(=O)N(C2CCCC2)C1 (configuration not stated) | -16.8% (inactive)
15 | COc1cc(S(=O)(=O)N(Cc2cccs2)C2CC2)ccc1-n1cnnn1 | 0% (inactive)
16 | Cc1ccc(CC(=O)Nc2ccc(OC(F)F)c(Cl)c2)cc1C | 2.16% (inactive)
17 | CC(C)n1ncc2c(C(=O)N3CCN(Cc4cccs4)CC3)cc(C3CC3)nc21 | -6.72% (inactive)
18 | OC[C@@H]1CN(Cc2ccc(-c3ccccc3)cc2)C[C@H](n2cnc3c(NC4CCCC4)ncnc32)O1 | -3.87% (inactive)
19 | CCN1C(=O)CS/C1=N\c1nccs1 | -5.9% (inactive)

Row | Structure (SMILES) | activity change
20 | S=C(NCC1CCCO1)N1CCN(c2ccc(Cl)c(Cl)c2)CC1 (configuration not stated) | -64.9% (active)
21 | Cc1ccc(-c2nc(-c3ccncc3)no2)c(C)c1 | -25.6% (inactive)
22 | O=C(NC(=S)Nc1ccc(Cl)cc1Cl)C1CC1 | 19.2% (inactive)
23 | FC(F)(F)c1cccc(N/N=C/c2ccccc2)c1 | -1.73% (inactive)
24 | C/C(CC1CC(C)(C)OC1=O)=N/Nc1nc(-c2ccccc2)cs1 (configuration not stated) | -54.9% (active)
25 | COC(=O)C[C@H]1C=C[C@@H](NS(=O)(=O)c2ccc(C)cc2)[C@@H](CO)O1 | 34.5% (inactive)
26 | COC(=O)c1c(C)oc(C)c1S(=O)(=O)Nc1ccc(C(C)C)cc1 | 5.75% (inactive)
27 | COc1ccc(C(=O)NCC(=O)N/N=C/c2cccnc2)cc1 | 16.9% (inactive)
28 | Cc1ccc(S(=O)(=O)N2CCN(C(=O)COC(=O)/C=C/c3cccc(Cl)c3)CC2)c(C)c1 | 23.3% (inactive)
29 | Cc1ccc(C2C(C#N)C(C#N)N3CCCN23)cc1 (configuration not stated) | 0.442% (inactive)
30 | O=C(C1=C[C@H](c2coc3ccccc3c2=O)C[C@H](OCc2ccc(CO)cc2)O1)N1CCOCC1 | -3.08% (inactive)
31 | Cc1cccc(N(CC(=O)N=Nc2c(O)[nH]c3ccccc23)S(C)(=O)=O)c1C | 19.5% (inactive)
32 | C[C@@H]1CN([C@@H](C)CO)C(=O)CCCn2cc(nn2)CO[C@H]1CN(C)S(=O)(=O)c1ccc(-n2cccn2)cc1 | -5.6% (inactive)
33 | COc1ccc(OC)c(C(=O)c2coc3ccc(OC)cc23)c1 | 5.54% (inactive)
34 | CCC(C(=O)NCc1cccnc1)n1nc(C)c2sc3ccccc3c2c1=O (configuration not stated) | -16.1% (inactive)
35 | CC(C)(C)C(=O)NNC(=O)c1ccc(Oc2cc(Cl)cc(Cl)c2)o1 | 6.58% (inactive)
36 | CCN1C(=O)[C@H]2[C@@H](c3ccc(C(F)(F)F)cc3)N[C@]3(CCCN(Cc4ccc(Br)cc4)C3=O)[C@H]2C1=O | -19.9% (inactive)
37 | C=CCc1cc(C)ccc1OCCCn1ccnc1 | -24.1% (inactive)
38 | CCOc1cc(/C=N/NC(=O)c2ccncc2)cc(Br)c1O | -14.1% (inactive)

Row | Structure (SMILES) | activity change
39 | Cc1ccc(S(=O)(=O)NNC(=O)/C=C/c2cccc(F)c2)cc1 | -11.4% (inactive)
40 | Cc1cccc(N(C(=O)Cc2cccs2)C(C(=O)NC2CCCC2)c2ccsc2)c1 (configuration not stated) | 0% (inactive)
41 | O=C1CCC(C(=O)N2CCC(O)(c3ccccc3)CC2)CN1CCc1ccccc1 (configuration not stated) | -11.9% (inactive)
42 | CNS(=O)(=O)c1cccc(C(=O)OCC(=O)N2c3ccccc3NC(=O)C2(C)C)c1 | 11.2% (inactive)
43 | Cc1ccc(NC(=O)CN(C)Cc2ccc(F)cc2)c([N+](=O)[O-])c1 | -62.3% (active)
44 | O=c1cc(CN2CCCCCCC2)c2c(ccc3ccccc32)o1 | 25.6% (inactive)
45 | O=C(Nc1cc(S(=O)(=O)N2CCCCC2)ccc1Cl)C1COc2ccccc2O1 (configuration not stated) | -6.17% (inactive)
46 | CC(=O)NCCC(=O)Nc1nc(-c2ccc3c(c2)OCCO3)cs1 | 15.5% (inactive)
47 | COc1ccc(-c2ccc3c(c2)[C@@H]2C[C@H](N(C)S(=O)(=O)c4ccccc4)[C@H]([C@H](C)O)C(=O)N2CC3)cc1 | -14.6% (inactive)
48 | CCCCNCCS(=O)(=O)NCc1ccccc1 | 24.2% (inactive)
49 | O=C(c1ccccc1)c1ccc(C(=O)N2CCN(c3ccccc3)CC2)cc1 | -8.14% (inactive)
50 | O=C1NC[C@H](CCCCN2C[C@H](Cc3ccc(O)cc3)N(CC3CCCCC3)C(=O)C2=O)N(CCc2ccccc2)C1=O | 4.81% (inactive)
51 | CCc1ccc(NC(=O)CN2CCC(C(=O)c3ccc(OC)cc3)CC2)cc1 | -20.7% (inactive)
52 | Cc1cccc(CN2CCC(CNC(=O)Nc3ccc(F)c(Cl)c3)CC2)c1 | -107% (active)
53 | CCOc1cc(/C=C2\C(=N)N3N=C(C)SC3=NC2=O)ccc1OCCOc1ccccc1 | 4.36% (inactive)
54 | CCC(C)NCCOCCOc1ccc(Br)cc1C (configuration not stated) | -17.9% (inactive)
55 | COc1ccc(OCCNS(=O)(=O)Cc2ccccc2)cc1 | 5.88% (inactive)
56 | O=C(NCc1nnc(SCC(=O)N2CCC(Cc3ccccc3)CC2)o1)c1ccco1 | -92.1% (active)
57 | CCCCCCN1C[C@@H](O)[C@H](n2cc(COC(=O)c3ccccc3)nn2)C[C@@H]1c1ccc(Cl)cc1 | 6.67% (inactive)
